# Results taken from PubChem BioAssay AID540276 (National Center for Advancing Translational Sciences (NCATS), 2011).
# Several values for one entry are separate records, joined by “and”; a condition that tells them apart may be missing. Identical values can stand only once. The whole screen tested about 300,000 compounds, of which about 5,400 (1.8%) were called active. Inconclusive results (about 28%) are left out. This is one part of a sample in which actives are shown more often than they occur. Unmarked numbers belong to inactive results. Calls follow the shape of the full dose curve; tested in HEK293 cells.
# Assay: qHTS for inhibitors of binding or entry into cells for Marburg Virus
# Settings: Marburg virus pseudotyped entry inhibition, cell reporter; series mostly up to 37.8 µM; activity change, negative = inhibition: at the top concentration
# % is scaled to controls: 0 for no effect and ±100 for the full control effect; potency is read from the fitted curve at half-maximal effect.
SMILES,"activity change, negative = inhibition",Potency
CCc1ccc(CNC(=O)c2cc3c(=O)n(CC)c4ccccc4c3s2)cc1,-0.8% [at 46.1 µM],
COc1cccc(/C(C)=N/Nc2ncc(Cl)cc2Cl)c1,2.55%,
O=C(CN1CCN(C(=O)C2CCCO2)CC1)Nc1c(Cl)cccc1Cl (stereo not given),3.63%,
S=C(c1ccccc1)N1CCCC1,27%,
CC(=O)Nc1ccc(NC(=O)CS(=O)(=O)c2cn(CC(=O)N3CCCCC3)c3ccccc23)cc1,8.57%,
CCOc1cc(/C=N/NC(=O)OC)ccc1OCCSc1ccc(Cl)cc1,-35.7%,
CN(Cc1ccccc1Cl)C(=O)C1CCC(=O)N(CCc2cccc(F)c2)C1 (stereo not given),-1.51%,
COc1ccc(C)cc1NC(=O)CSc1nnc2ccc(-c3ccccn3)nn12,22.8% [at 46.1 µM],
COc1ccccc1N(CC(=O)Nc1ccccc1C(=O)N1CCCC1)S(C)(=O)=O,-13.4% [at 46.1 µM],
FC(F)(F)Oc1ccc(NC(=S)NCc2ccccc2)cc1,,11.2 µM (active)
CC1(C)C(C=C(Cl)Cl)C1C(=O)N(Cc1ccc(Cl)cc1)C1CCS(=O)(=O)C1 (stereo not given),,12.6 µM (active)
CC(=O)Nc1ccc(S(=O)(=O)NNC(=O)CCc2ccccc2)cc1,6.74% [at 46.1 µM],
COc1ccc(N2CCN(CCNC(=O)Nc3cc(Cl)ccc3Cl)CC2)cc1,11.4% [at 46.1 µM],
CC[C@@H]1Cc2cc(O)ccc2C2=C1c1ccc(O)cc1C[C@H]2CC,,35.5 µM (active)
O=C(NCCN1CCOCC1)c1cc(-c2cccs2)nc2ccccc12,-10.3%,
COc1ccc(/C=N/NC(=O)c2ccc3c(c2)OCCO3)c(OC)c1,-0.257%,
COC(=O)Cc1nc2c(N)nc(N)nc2[nH]c1=O,-8.16% [at 46.1 µM],
Cc1nn(-c2ccccc2)c(C)c1NC(=O)COc1ccc(Cl)cc1Cl,,11.6 µM (active)
O=C(NCc1ccncc1)C(=O)NCC1OCCN1S(=O)(=O)c1ccc(Br)cc1 (stereo not given),0.653%,
COc1cnn(-c2ccc([N+](=O)[O-])cc2)c(=O)c1Cl,-1.22%,
NS(=O)(=O)c1cccc(NC(=O)COC(=O)c2cc([N+](=O)[O-])ccc2N2CCCC2)c1,-19.3%,
O=C(Cn1cnc2ccccc2c1=O)NNC(=O)c1ccccc1F,11.2%,
c1ccc(-c2ccccc2OCCN2CCCCC2)cc1,,14.6 µM (active)
CCCCn1c(N)c(N(CCC(C)C)C(=O)CC2OC(=O)c3ccccc32)c(=O)[nH]c1=O (stereo not given),18%,

SMILES,"activity change, negative = inhibition",Potency
Cc1cc(N/C=C\C(=O)c2cccc3ccccc23)no1,2.44%,
CCCCc1nc2cc(C(=O)N3CCCCC3CCO)ccc2o1 (stereo not given),2.41%,
CCN(CC)S(=O)(=O)c1ccc(CNC(=O)CN2C(=O)NC3(CCc4ccccc43)C2=O)cc1 (stereo not given),5.63%,
C#CC(C)(CC)NC(=O)Cn1nnc(-c2ccc(OCc3c(F)cccc3Cl)cc2)n1 (stereo not given),-6.24% [at 46.1 µM],
Cc1ccc(C)c(C(C)NC(=O)C2CCCO2)c1 (stereo not given),-16.9% [at 46.1 µM],
O=C(O)c1ccc(N/N=C/c2cn(-c3ccccc3)nc2-c2cccs2)cc1,,4.47 µM (active)
COc1cc(C)ccc1OCC(=O)OCC(=O)c1ccc[nH]1,-7.97%,
CCCc1cc(=O)[nH]c(SCC(=O)Nc2ccc(C(=O)Nc3ccccc3OC)cc2)n1,-26.8%,
CCN(CC(=O)Nc1c(F)cccc1F)C(=O)Cc1cccs1,4.83% [at 46.1 µM],
Cn1c(SCC(=O)N2CCCc3ccccc32)nc2ccccc2c1=O,,12.6 µM (active)
N#CC1(Nc2ccc(-c3ccc(Cl)cc3)cc2)CCCC1,17%,
NNC(=O)c1ccc(Cl)cc1Cl,5.31%,
Cc1ccc(S(=O)(=O)N2CCC(C(=O)N3CCCCCCC3)CC2)cc1,6.29% [at 46.1 µM],
CC(Oc1ccc(Br)cc1)C(=O)NCC(c1ccco1)N1CCCCC1 (stereo not given),1.61%,
O=C(CCC1CCCN(C(=O)c2ccc(F)c(F)c2)C1)N1CCN(c2ccccn2)CC1 (stereo not given),-24.9%,
Clc1ccc(CN2CCCCCC2)cc1Cl,1.88%,
N#CC1=C(SCc2ccccc2)NC(=O)C(C#N)C12CCCC2 (stereo not given),-21.9%,
COc1ccc(/C=C/c2noc(-c3ccccc3OC(C)=O)n2)cc1,,11.2 µM (active)
COc1ccc(N=C2C=CC(=O)O2)cc1,-4.62% [at 46.1 µM],
CC(=O)C1=C(C)NC(=O)NC1c1ccc2c(c1)OCO2 (stereo not given),2.27% [at 46.1 µM],
Cc1oc2ccc(O)c(CN3CCCCC3)c2c1C(=O)Nc1cccc(C(F)(F)F)c1,,10 µM (active)
COCCCNC(=O)[C@@H](C#N)c1nc2ccccc2nc1N1CCN(Cc2ccccc2)CC1,3.25%,
Cc1ccc(NNC(=O)c2cccs2)cc1Cl,,6.31 µM (active)
Cc1ccc(CS(=O)Cc2ccc(C(=O)N3CCOCC3)o2)cc1 (stereo not given),26.3% [at 46.1 µM],

SMILES,"activity change, negative = inhibition",Potency
Cc1ccc(NC(=O)CSc2nnc(CNC(=O)c3ccccc3F)o2)cc1Cl,21.5% [at 46.1 µM],
CC1CCCCC1NC(=O)Cn1c(=O)cnc2ccccc21 (stereo not given),14.6% [at 46.1 µM],
COc1ccccc1OCC(O)CN1CCOCC1 (stereo not given),-0.819%,
Cc1ccsc1C(=O)NNC(=O)COc1ccc(Br)cc1,1.92%,
Fc1ccc2[nH]c3c(N4CCN(Cc5ccc6c(c5)OCO6)CC4)ncnc3c2c1,,8.91 µM (active)
COc1ccc(C(=O)Nc2ccnn2C2CCN(Cc3ccncc3)CC2)cc1,2.71%,
COc1ccc(-c2csc(NC(=O)c3ccc(N4C(=O)CCC4=O)cc3)n2)cc1OC,3.07% [at 46.1 µM],
COCC(C)NCc1cc(Br)ccc1OC (stereo not given),-2.58% [at 46.1 µM],
c1ccc(C2c3[nH]c4ccccc4c3CCN2Cc2cccn2-c2cccnc2)nc1 (stereo not given),-6.35% [at 46.1 µM],
COc1ccc(OC)c(NC(=O)CN2CCN(C(=O)c3ccco3)CC2)c1,10.5%,
CS(=O)(=O)Nc1ccc(C2=NN(S(C)(=O)=O)C(c3cccs3)C2)cc1 (stereo not given),15.1%,
CCc1c(C)sc(NC(=O)/C=C/c2ccc3c(c2)OCO3)c1C(=O)OC,-15.3%,
CC(OC(=O)c1ccc(-n2cnnn2)cc1)C(=O)NCc1ccccc1 (stereo not given),-25% [at 46.1 µM],
OC(CNC1CCCCC1)c1ccccc1 (stereo not given),1.96%,
O=C(c1ccc2c(c1)N(Cc1ccc(F)cc1)C(=O)c1ccccc1S2(=O)=O)N1CCN(c2ccccn2)CC1,,5.01 µM (active) and 3.16 µM (active)
CCOc1ccc(NC(=O)CSc2c3c(nc4ccccc24)CCCC3)cc1,3.83% [at 46.1 µM],
CC(=O)OC[C@H]1O[C@H](C/C=N/OC[C@@H](O)COCc2ccco2)C=C[C@@H]1OC(C)=O,0.658% [at 14.2 µM],
CCOc1ccc2ccccc2c1/C=N/NC(=O)c1c(C)cc(C)[nH]c1=O,22% [at 46.1 µM],
O=C(COC(=O)c1ccccc1)Nc1ccc(Cl)cc1C(=O)c1ccccc1,0.248%,
N/C(=N\OC(=O)Nc1ccc(Cl)c(Cl)c1)c1ncc(C(F)(F)F)cc1Cl,-4%,
O=C(COC(=O)c1cccnc1Cl)Nc1ccc(S(=O)(=O)N2CCOCC2)cc1,-6.23% [at 46.1 µM],
O=C(NNc1nc(N2CCCC2)nc(N2CCCC2)n1)c1ccccc1,-22.7%,
